Assay results published in PubChem BioAssay.
Calls of active or inactive are those of the source.

Assays:
[1] = test system: PRMT1 (protein arginine N-methyltransferase 1); experiment: small molecules binding arginine methyltransferase PRMT1 – biochemical, small-molecule microarray, 635 nm fluorescence, primary screen (AID 1088); conditions: higher = more signal;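 note: binding of Prmt1 protein to compounds spotted on small-molecule microarray slides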
[2] = growth effects on S. cerevisiae YJM789 – YJM789 clinical isolate, OD600, 24 h, basal, primary screen (AID 1089); conditions: higher = more signal, called active from +8 up or from −8 down;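 note: growth of clinical yeast isolate S. cerevisiae YJM 789 seeded 1000 cells per well; test concentration not given here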
[3] = S. pombe growth modifiers, basal conditions – strain 972, OD600, 24 h, no modulator, primary screen (AID 1090);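 note: basal condition with compound alone and no growth modifier present; test concentration not given here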; conditions: S. pombe 972 growth, higher = more signal, called active from +8 up or from −8 down
[4] = budding yeast growth modifiers under rapamycin – strain BY4716, OD600, 96 h, primary screen (AID 1091); note: test concentration not given here; conditions: S. cerevisiae BY4716 + rapamycin, higher = more signal, called active from +8 up or from −8 down
[5] = target: Torsin-1A-interacting protein 2 (Homo sapiens) (UniProt Q8NFQ8); experiment: small molecules binding lysate-expressed LULL1 – cell lysate, human LULL1 lysate, 635/667 nm fluorescence, primary screen (AID 1092); conditions: small-molecule microarray, hLULL1 lysate binding, 635 nm fluorescence; higher = more signal;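 note: probe is lysate of COS7 cells overexpressing human LULL1; score merges per-feature 667 nm fluorescence with signal-to-noise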
[6] = optical density change of DRC41 E. coli – strain DRC41, OD650, 24 h, E. coli filamentation project, primary screen (AID 1093);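 note: MC1000 strain lacking acrAB efflux and sulA so SOS filamentation is blocked; test concentration not given here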; conditions: E. coli DRC41 growth, higher = more signal, called active from +8 up or from −8 down
[7] = probe aLefty2 binding to arrayed compounds – biochemical, biotinylated probe, 635/667 nm fluorescence, primary screen (AID 1094); conditions: small-molecule microarray, higher = more signal;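 note: score merges spot fluorescence near 667 nm with spot signal-to-noise ratio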
[8] = test system: Noggin (protein binding on small-molecule microarray); experiment: small molecules binding Noggin protein – biochemical, 635/667 nm fluorescence, primary screen (AID 1095); conditions: 635 nm fluorescence, higher = more signal;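 note: score merges 667 nm feature fluorescence with signal to noise over triplicate slides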
[9] = target: Neurogenic locus notch homolog protein 3 (Homo sapiens) (UniProt Q9UM47); experiment: small molecules binding NOTCH3 protein – biochemical, 635/667 nm fluorescence, primary screen (AID 1096); conditions: small-molecule microarray, 635 nm fluorescence, higher = more signal
[10] = probe aEGFR binding to arrayed compounds – biochemical, biotinylated probe, 635/667 nm fluorescence, primary screen (AID 1097); conditions: small-molecule microarray, higher = more signal;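 note: probe is a biotinylated anti-EGFR antibody binding compounds printed on slides; score combines fluorescence near 667 nm and signal to noise of each spot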
[11] = test system: Plasmodium falciparum Sir2 (PF13_0152, Sir2A); experiment: Plasmodium falciparum Sir2A binding compounds – biochemical, small-molecule microarray, 635 nm fluorescence, primary screen (AID 1098); conditions: fluorescence 635 nm, higher = more signal;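 note: score merges spot fluorescence intensity with its signal-to-noise ratio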
[12] = probe aDKK1 binding to arrayed compounds – biochemical, biotinylated probe, 635/667 nm fluorescence, primary screen (AID 1099); conditions: small-molecule microarray, higher = more signal;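 note: score merges 667nm spot fluorescence with signal to noise across triplicate slides; reference of the scale not given here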
[13] = probe aCHRDL2 binding to arrayed compounds – biochemical, biotinylated probe, 635/667 nm fluorescence, primary screen (AID 1100); conditions: small-molecule microarray, higher = more signal
[14] = change in splice reporter luminescence, either direction, cell-based, HEK293, spliceosome inhibition project, primary screen (AID 1101); conditions: HEK293 splicing luciferase reporter, 24 h, higher = more signal, called active from +8 up or from −8 down;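 note: HEK293 cells carrying a splicing-competent luciferase reporter gene; test concentration not given here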
[15] = target: Fibroblast growth factor 10 (Homo sapiens) (UniProt O15520); experiment: compounds binding fibroblast growth factor 10 – biochemical, small-molecule microarray, 635 nm fluorescence, primary screen (AID 1102); conditions: FGF10 binding, fluorescence 635 nm, higher = more signal
[16] = test system: glycogen synthase kinase-3 (GSK3A per assay name; protocol says GSK3B); experiment: compounds binding glycogen synthase kinase-3 – biochemical, small-molecule microarray, 635 nm fluorescence, GSK3A, primary screen (AID 1103); conditions: fluorescence 635 nm, higher = more signal; note: the record names both GSK3A and GSK3B
[17] = target: Epidermal growth factor receptor (Homo sapiens) (UniProt P00533); experiment: compounds binding epidermal growth factor receptor – biochemical, small-molecule microarray, 635 nm fluorescence, primary screen (AID 1104); conditions: EGFR binding, higher = more signal;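 note: score merges 667 nm emission intensity with spot signal to noise over triplicate slides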
[18] = target: Follistatin-related protein 3 (Homo sapiens) (UniProt O95633); experiment: compounds binding follistatin-related protein 3 – biochemical, small-molecule microarray, 635 nm fluorescence, primary screen (AID 1105); conditions: FSTL3 binding, higher = more signal;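 note: score merges emission near 667 nm and signal to noise per printed spot across three slides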
[19] = target: Dickkopf-related protein 1 (Homo sapiens) (UniProt O94907); experiment: small molecules binding DKK1 protein – biochemical, small-molecule microarray, 635 nm fluorescence scan, primary screen (AID 1106); conditions: higher = more signal;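 note: score merges emission near 667 nm with signal to noise over three replicate slides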
[20] = test system: Inhibin beta A chain (activin A); experiment: small molecules binding activin A – biochemical, small-molecule microarray, 635 nm fluorescence scan, primary screen (AID 1107); conditions: INHBA, higher = more signal;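 note: mouse activin A protein probed at 4.33 µg/mL on printed slides; score merges bound-protein fluorescence near 667 nm with spot signal-to-noise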

Sequence of Fibroblast growth factor 10 (Homo sapiens) (O15520 whole entry, looked up): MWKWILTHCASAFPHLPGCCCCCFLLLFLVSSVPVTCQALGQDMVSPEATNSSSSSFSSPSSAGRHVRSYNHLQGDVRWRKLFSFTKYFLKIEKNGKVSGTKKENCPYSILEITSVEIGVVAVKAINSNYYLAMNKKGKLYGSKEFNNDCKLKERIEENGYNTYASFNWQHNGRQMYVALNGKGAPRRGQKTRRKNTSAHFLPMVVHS
Sequence of Epidermal growth factor receptor (Homo sapiens) (P00533 whole entry, looked up): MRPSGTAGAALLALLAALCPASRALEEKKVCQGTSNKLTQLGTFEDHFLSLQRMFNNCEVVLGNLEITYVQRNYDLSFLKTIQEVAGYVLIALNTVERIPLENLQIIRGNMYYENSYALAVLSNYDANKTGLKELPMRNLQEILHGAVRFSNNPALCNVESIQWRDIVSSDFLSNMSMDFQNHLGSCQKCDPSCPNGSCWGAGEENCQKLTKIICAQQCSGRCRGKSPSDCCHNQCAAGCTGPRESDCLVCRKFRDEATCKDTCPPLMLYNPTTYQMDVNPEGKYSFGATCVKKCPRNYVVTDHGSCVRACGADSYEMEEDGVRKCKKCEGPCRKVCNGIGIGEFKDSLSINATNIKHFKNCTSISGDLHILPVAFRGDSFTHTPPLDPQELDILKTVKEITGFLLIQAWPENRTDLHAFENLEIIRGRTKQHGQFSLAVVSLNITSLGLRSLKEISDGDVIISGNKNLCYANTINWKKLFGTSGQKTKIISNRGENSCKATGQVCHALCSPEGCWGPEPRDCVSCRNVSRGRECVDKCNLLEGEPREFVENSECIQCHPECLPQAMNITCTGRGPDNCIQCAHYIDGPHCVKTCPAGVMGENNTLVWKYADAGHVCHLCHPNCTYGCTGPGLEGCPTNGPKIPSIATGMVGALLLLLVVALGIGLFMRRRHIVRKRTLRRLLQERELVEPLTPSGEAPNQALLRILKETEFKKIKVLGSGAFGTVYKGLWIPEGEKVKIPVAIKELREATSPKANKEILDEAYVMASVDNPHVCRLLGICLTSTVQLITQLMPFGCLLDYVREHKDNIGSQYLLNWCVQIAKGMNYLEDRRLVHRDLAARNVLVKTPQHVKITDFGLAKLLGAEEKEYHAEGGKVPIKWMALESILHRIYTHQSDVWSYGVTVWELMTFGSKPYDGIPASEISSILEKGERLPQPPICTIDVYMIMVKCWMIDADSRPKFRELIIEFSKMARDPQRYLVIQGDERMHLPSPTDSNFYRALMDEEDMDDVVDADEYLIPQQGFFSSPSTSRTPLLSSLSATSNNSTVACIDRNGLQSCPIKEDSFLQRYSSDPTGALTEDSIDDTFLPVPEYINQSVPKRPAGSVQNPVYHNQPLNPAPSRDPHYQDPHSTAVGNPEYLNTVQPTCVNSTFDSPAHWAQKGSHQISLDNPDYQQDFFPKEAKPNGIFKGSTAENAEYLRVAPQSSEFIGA
Sequence of Dickkopf-related protein 1 (Homo sapiens) (O94907 whole entry, looked up): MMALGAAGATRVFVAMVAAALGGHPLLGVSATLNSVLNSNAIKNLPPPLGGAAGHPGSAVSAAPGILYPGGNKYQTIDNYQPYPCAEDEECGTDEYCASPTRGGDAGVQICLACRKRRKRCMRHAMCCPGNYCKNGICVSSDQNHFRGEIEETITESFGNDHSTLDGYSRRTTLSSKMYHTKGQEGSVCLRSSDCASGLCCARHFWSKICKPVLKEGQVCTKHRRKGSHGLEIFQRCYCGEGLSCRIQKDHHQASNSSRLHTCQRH
Sequence of Torsin-1A-interacting protein 2 (Homo sapiens) (Q8NFQ8 whole entry, looked up): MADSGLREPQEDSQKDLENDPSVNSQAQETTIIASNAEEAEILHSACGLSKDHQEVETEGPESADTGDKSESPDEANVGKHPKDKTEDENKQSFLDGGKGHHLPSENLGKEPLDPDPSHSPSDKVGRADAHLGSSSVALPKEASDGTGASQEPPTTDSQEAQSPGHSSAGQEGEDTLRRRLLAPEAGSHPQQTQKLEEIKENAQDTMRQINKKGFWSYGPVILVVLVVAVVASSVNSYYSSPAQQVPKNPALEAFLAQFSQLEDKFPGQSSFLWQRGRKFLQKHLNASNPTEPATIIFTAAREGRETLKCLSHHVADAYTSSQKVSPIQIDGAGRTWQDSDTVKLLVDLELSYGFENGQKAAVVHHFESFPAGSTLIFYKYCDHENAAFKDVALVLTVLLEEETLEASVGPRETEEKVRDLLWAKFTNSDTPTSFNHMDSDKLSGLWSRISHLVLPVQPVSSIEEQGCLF
Sequence of Neurogenic locus notch homolog protein 3 (Homo sapiens) (Q9UM47 whole entry, looked up): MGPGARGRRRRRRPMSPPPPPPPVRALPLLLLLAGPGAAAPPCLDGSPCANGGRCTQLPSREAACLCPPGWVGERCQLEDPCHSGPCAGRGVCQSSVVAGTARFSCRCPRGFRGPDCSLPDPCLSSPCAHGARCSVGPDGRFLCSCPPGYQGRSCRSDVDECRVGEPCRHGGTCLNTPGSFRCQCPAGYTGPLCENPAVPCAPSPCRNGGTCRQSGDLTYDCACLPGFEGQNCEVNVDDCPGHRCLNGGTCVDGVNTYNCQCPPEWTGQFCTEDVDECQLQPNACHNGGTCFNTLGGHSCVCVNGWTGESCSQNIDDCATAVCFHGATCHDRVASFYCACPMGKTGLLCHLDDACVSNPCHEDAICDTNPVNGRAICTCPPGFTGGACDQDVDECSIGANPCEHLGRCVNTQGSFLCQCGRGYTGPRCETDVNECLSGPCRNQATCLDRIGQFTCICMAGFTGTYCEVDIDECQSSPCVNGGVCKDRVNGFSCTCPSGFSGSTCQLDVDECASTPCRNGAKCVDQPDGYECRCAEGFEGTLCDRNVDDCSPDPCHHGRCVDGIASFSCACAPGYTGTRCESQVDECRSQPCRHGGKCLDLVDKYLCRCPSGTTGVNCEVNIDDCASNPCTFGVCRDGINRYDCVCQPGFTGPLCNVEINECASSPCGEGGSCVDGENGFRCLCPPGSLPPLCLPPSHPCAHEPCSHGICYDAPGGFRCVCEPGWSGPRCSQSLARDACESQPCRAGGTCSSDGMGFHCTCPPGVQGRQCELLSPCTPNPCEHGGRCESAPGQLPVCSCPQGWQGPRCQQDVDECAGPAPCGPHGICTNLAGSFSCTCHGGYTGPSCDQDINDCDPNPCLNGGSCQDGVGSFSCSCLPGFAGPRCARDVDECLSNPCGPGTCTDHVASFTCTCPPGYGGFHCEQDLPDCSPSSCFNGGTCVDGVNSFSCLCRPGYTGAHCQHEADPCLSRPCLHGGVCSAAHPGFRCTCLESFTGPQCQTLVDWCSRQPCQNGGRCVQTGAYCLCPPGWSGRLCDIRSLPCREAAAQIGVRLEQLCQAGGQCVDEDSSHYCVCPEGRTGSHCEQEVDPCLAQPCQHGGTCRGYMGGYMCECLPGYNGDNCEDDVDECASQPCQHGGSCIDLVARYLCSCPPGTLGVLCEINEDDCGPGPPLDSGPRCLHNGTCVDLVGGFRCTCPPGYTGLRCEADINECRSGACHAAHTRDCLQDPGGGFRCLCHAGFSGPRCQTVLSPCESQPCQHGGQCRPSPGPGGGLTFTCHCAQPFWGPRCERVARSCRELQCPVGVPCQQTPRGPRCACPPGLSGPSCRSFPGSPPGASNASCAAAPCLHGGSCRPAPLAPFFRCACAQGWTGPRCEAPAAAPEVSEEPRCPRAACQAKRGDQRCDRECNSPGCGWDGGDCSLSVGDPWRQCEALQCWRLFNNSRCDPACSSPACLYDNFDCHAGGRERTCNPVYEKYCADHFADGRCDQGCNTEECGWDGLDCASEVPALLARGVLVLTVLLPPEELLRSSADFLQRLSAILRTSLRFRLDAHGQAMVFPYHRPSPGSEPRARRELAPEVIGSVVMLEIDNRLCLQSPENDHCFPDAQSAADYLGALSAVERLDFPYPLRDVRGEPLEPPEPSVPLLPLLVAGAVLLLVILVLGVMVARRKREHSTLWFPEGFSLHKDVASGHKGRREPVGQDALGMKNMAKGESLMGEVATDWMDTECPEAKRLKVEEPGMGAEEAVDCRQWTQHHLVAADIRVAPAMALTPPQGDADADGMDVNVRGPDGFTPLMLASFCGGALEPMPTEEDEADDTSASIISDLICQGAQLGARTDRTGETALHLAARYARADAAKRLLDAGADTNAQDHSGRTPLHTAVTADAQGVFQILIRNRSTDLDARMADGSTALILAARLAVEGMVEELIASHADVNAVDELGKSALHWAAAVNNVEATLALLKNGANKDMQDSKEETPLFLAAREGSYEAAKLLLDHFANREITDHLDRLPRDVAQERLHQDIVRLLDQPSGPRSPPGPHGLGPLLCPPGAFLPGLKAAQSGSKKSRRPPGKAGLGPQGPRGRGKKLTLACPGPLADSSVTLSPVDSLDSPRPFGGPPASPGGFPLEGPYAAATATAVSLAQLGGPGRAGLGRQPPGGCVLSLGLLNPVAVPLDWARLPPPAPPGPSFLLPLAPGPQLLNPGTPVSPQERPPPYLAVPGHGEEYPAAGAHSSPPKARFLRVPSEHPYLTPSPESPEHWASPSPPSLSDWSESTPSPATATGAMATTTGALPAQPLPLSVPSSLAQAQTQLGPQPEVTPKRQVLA
Sequence of Follistatin-related protein 3 (Homo sapiens) (O95633 whole entry, looked up): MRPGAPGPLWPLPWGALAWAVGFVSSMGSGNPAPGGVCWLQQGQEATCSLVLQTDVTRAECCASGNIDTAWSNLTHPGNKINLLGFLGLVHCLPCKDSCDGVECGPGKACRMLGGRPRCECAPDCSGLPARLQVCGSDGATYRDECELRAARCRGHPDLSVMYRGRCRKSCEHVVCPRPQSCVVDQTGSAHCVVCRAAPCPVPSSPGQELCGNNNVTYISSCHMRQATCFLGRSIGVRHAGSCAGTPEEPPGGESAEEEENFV

SMILES | composite z-score [1] | z-score [2] | z-score [3] | z-score [4] | composite z-score [5] | z-score [6] | composite z-score [7] | composite z-score [8] | composite z-score [9] | composite z-score [10] | composite z-score [11] | composite z-score [12] | composite z-score [13] | z-score [14] | composite z-score [15] | composite z-score [16] | composite z-score [17] | composite z-score [18] | composite z-score [19] | composite z-score [20]
CN(C)C(=O)[C@]1(Cc2ccccc2)N=C(c2ccc(OCCCO)cc2)O[C@@H]1c1ccccc1 | 1.52 | 0.0608 (inactive) | -3.66 (inactive) | -0.344 (inactive) | 3.52 | -0.465 (inactive) | 0.0735 | 0.372 | 0.771 | -0.0157 | 0.747 | 0.129 | 0.624 | -0.012 (inactive) | 1.13 | 1.29 | -0.515 | 0.289 | -0.698 | 0.231
C=CCN1C(=O)[C@]2(O[C@H](CCO)[C@@H]([Si](C)(C)c3ccc(OC)cc3)[C@@H]2C)c2ccccc21 | -0.539 | -2.75 (inactive) | -3.07 (inactive) | 5.72 (inactive) | 0.602 | -0.41 (inactive) | -0.0962 | -0.788 | -0.593 | -0.178 | 0.504 | -0.141 | 0.837 | -3.11 (inactive) | -0.876 | -0.73 | -0.66 | -0.608 | -1.27 | 0.456
C[N+](C)(C)CCCCCCNC(=O)[C@H]1C[C@H]2C(=O)NCC(=O)N2[C@H]1c1cccc(OCCO)c1 | 1.22 | -0.874 (inactive) | 0.198 (inactive) | 0.0891 (inactive) | 3.07 | -0.329 (inactive) | -0.133 | 1.48 | 1.12 | 0.208 | 1.75 | -0.149 | 0.0218 | -0.34 (inactive) | 0.439 | 0.548 | 0.228 | 0.969 | 1.28 | 0.169
CN(C)CCCC[C@@H]1NC(=O)[C@@H]2C[C@H](C(=O)NCc3ccc(F)cc3)[C@H](c3ccc(O)cc3)N2C1=O | 1.34 | 0.582 (inactive) | -1.4 (inactive) | 0.0709 (inactive) | 2.72 | -0.585 (inactive) | 0.164 | 1.9 | 0.968 | 0.364 | 1.56 | -0.126 | -0.0292 | 0.104 (inactive) | 1.47 | 0.941 | 0.176 | 0.0719 | 0.2 | -1.43
CCCCC(O)C1C=CC2C(=O)NC(=O)C2N1Nc1ccccn1 (stereo not given) | -0.357 | 0.374 (inactive) | 0.667 (inactive) | 0.0569 (inactive) | 0.0273 | -1.73 (inactive) | -0.0825 | -0.0426 | -0.421 | -0.067 | 1.1 | 0.0006 | -0.0537 | 2.17 (inactive) | -0.0249 | 0.0652 | 0.207 | -0.404 | 0.0816 | 0.555
COc1ccc([Si](C)(C)[C@H]2[C@H](CCO)O[C@@]3(C(=O)N(Cc4ccccc4)c4ccc(N(C=O)c5ccccc5)cc43)[C@@H]2C)cc1 | 1.57 | -0.347 (inactive) | 1.08 (inactive) | 20.3 (active) | 1.65 | 0.773 (inactive) | -0.182 | 0.513 | 1.09 | -0.0121 | 0.638 | 0.0036 | -0.19 | -0.663 (inactive) | 0.651 | -0.273 | 0.0677 | 0.618 | 0.167 | 0.2
O=C1OCCC/C=C\[C@H]2OC34C=CCN(Cc5ccccc5)C(=O)[C@H]3N(CCCCCO)C(=O)[C@@H]4C12 (stereo not given in full) | 1.01 | -1.05 (inactive) | -2.16 (inactive) | 15.7 (active) | 3.13 | 0.549 (inactive) | -0.166 | -0.773 | -0.0471 | -0.245 | 1.21 | -0.312 | 0.312 | -0.0325 (inactive) | -0.744 | -0.823 | -1.1 | -0.808 | -0.663 | 0.933
C[C@H]1C2[C@H](Cc3ccccc3)NC(=O)[C@]23C(=O)NCC(=O)N2CCC[C@H]2C(=O)NC/C=C\C/C=C/C3[C@@H]2O[C@]12C (stereo not given in full) | -0.115 | -0.479 (inactive) | -0.186 (inactive) | -0.406 (inactive) | -0.691 | 0.924 (inactive) | -0.161 | -0.102 | 0.105 | -0.0531 | 1 | -0.22 | -0.6 | 0.0829 (inactive) | 0.269 | -0.0567 | 0.136 | 0.201 | 0.376 | 1.43
CN1C(=O)[C@]2(CCS(=O)(=O)c3ccccc3)N=C(c3ccc(OCCCO)cc3)O[C@@H]2c2ccccc21 | 1.54 | 0.921 (inactive) | -0.895 (inactive) | 3.62 (inactive) | 3.41 | -0.532 (inactive) | -0.0271 | 0.804 | 1.12 | -0.168 | 1.38 | 0.0991 | 0.89 | -0.674 (inactive) | 0.458 | 1.33 | -0.0528 | 0.669 | 0.367 | 0.3
O=C1NC(=O)C2C1C=CC(C(O)c1ccc(F)cc1)N2Nc1ccccn1 (stereo not given) | 0.477 | 0.128 (inactive) | 0.42 (inactive) | 0.333 (inactive) | 2.64 | -1.83 (inactive) | -0.103 | -0.0682 | -0.0883 | -0.0271 | 1.06 | -0.118 | 0.243 | 1.23 (inactive) | 0.138 | -0.371 | 0.255 | -0.0918 | 0.297 | 0.877
